Bioassay records from PubChem.
HCV inh: blocks hepatitis C virus. Huh7.5.1 HCVcc-Cre infection, luciferase reporter, 44 h. 3.4% of 340,000 active. Potency, µM (titrated, usually from 41.8 µM), for inactives: top-dose activity change, negative = inhibition, actives largely listed as inhibitors; also: potency is read from the fitted curve at half-maximal effect
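Seed cells (1,000/well) for 4 h; treat with compound and infect with HCVcc-Cre, moi about 0.5. Incubate 44 h, then detect luciferase activity.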
LASV entry inh: inhibitors of Lassa virus binding or cell entry; Lassa virus pseudotype entry inhibition, cell reporter; Potency, µM (series often up to 37.9 µM), for inactives: at the top dose activity change, negative = inhibition, usual class: inhibitors; 1.2% of 300,000 active; AID 540256; calls by dose curve; tested in HEK293 cells; also: potency is read from the fitted curve at half-maximal effect; nearly all actives have a fitted effect of over 50% in size
Pf growth 96h: inhibits malaria parasite growth, 96 h; AID 504834; 6.9% of 320,000 active; Potency, µM (top dose mostly 28.7 µM), for inactives: at the highest dose activity change, negative = inhibition, usual class: inhibitors; P. falciparum luciferase reporter growth, 96 h; also: potency is read from the fitted curve at half-maximal effect
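Erythrocytes infected with luciferase-expressing P. falciparum were dispensed at 2% hematocrit and 0.05% parasitemia (final), then incubated with compounds 96 hours at 37 C in 5% CO2. Luminescence after detection reagent addition reported growth.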
Pf growth 48h: P. falciparum growth inhibition at 48 hours (one generation); AID 504832; Potency, µM (series often up to 28.7 µM), for the others: at the highest dose activity change, negative = inhibition, hits mostly inhibitors; P. falciparum luciferase growth in erythrocytes, 48 h; 5.9% of 310,000 active; also: potency is read from the fitted curve at half-maximal effect
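Read-out is firefly luciferase luminescence from an integrated reporter in P. falciparum, so falling signal marks reduced parasite growth. Infected erythrocytes were at 2% hematocrit and 0.1% parasitemia (final) in Albumax-supplemented RPMI 1640.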
HCMV inh: human cytomegalovirus inhibition. AID 1259415. HFF cells, HCMV-luciferase reporter, 72 h; stronger effect = lower value. 4.5% of 410,000 active. activity change, negative = inhibition, % at 57.5 µM; in the data active = activity change below about -60%; inconclusive = no clear call, values can overlap the other calls; inactive = above about -39%
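Cell-based, HFFs, 1000 cells/well, 16 h 37C; cpds in DMSO + HCMV-luc, MOI 1 PFU/cell; 72 h 37C; OneGlo luminescence after 5 min RT; norm. to buffer vs Salinomycin 10uM.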
MARV entry inh: blocks Marburg virus binding to or entry into cells; Marburg virus pseudotyped entry inhibition, cell reporter; Potency, µM (doses to about 37.8 µM), without a hit: top-dose activity change, negative = inhibition, actives largely listed as inhibitors; 1.8% of 300,000 active; calls by dose curve; tested in HEK293 cells; also: potency is read from the fitted curve at half-maximal effect
* = called active by the depositor; [ ] = another dose, or the depositor's remark. Compounds with a hit are over-represented: about 14% of the library has one in this group of screens. Unless noted, calls follow the shape of the dose curve; as a rule, active = well fitted inhibition curve with a large enough effect; inconclusive = small, poorly fitted or top-dose-only effect, or another doubt; inactive = no such curve, though single readings can be large or run the other way. % is scaled to controls: 0 for no effect and ±100 for the full control effect.

How did O=C(Nc1ccc(N2CCCCC2)cc1)c1ccccn1 do in these assays?
HCV inh: -18.0%; LASV entry inh: 0.517µM*; Pf growth 96h: 23.3%; Pf growth 48h: -28.4%; MARV entry inh: 0.461µM*

How did O=C(NCCC(=O)N1CCN(Cc2c(F)cccc2Cl)CC1)c1ccc(Cl)cc1 do in these assays?
HCV inh: inconclusive; Pf growth 96h: inconclusive; Pf growth 48h: inconclusive; HCMV inh: 1.5

Results for Cc1ccc(SC[C@H](Cc2ccccc2)N2CCN(CCc3ccccc3)CCC2=O)cc1 ?
HCV inh: inconclusive; Pf growth 96h: inconclusive; Pf growth 48h: inconclusive; HCMV inh: 4.9

How did COc1ccc(-c2c(C)oc3c(CN4CCOCC4)c(O)ccc3c2=O)cc1 do in these assays?
HCV inh: 1.5%; Pf growth 96h: inconclusive; Pf growth 48h: inconclusive; HCMV inh: 1.5

How did O=C(NC1CCCCC1)c1nn2c(C(F)(F)F)cc(-c3ccco3)nc2c1Br do in these assays?
HCV inh: -21.6%; LASV entry inh: 10.3%; Pf growth 96h: -10.2%; Pf growth 48h: 15.6%; HCMV inh: -22.1; MARV entry inh: 22.2%

What do the screens show for `CCC(=O)Nc1ccc2c(c1)OC[C@@H](C)NC[C@@H](C)[C@@H](OC)CN(C)C2=O`?
HCMV inh: 17.7

Results for CCN(CC)CCNC(=O)C(=O)NCC(c1ccc2c(c1)OCO2)N1CCOCC1 (configuration not stated) ?
LASV entry inh: 18.3%[46.1 µM]; HCMV inh: inconclusive

How did Cc1[nH]c2ccccc2c(=O)c1C(=O)/C=C/c1ccccc1 do in these assays?
HCV inh: 11.2µM*; Pf growth 96h: inconclusive; Pf growth 48h: inconclusive; HCMV inh: -97.2*

How did O=c1c2ccccc2ncn1Cc1ccccc1 do in these assays?
HCV inh: 15.1%; LASV entry inh: -15.0%; Pf growth 96h: inconclusive; Pf growth 48h: 12.2%; HCMV inh: 18.9; MARV entry inh: -2.9%[46.1 µM]

How did CN(C)c1ccc(/C=C2\C(=N)N3C(=NC2=O)Sc2cc(S(C)(=O)=O)ccc23)cc1 do in these assays?
Pf growth 96h: -10.2%; Pf growth 48h: -12.9%

Results for COc1ccccc1C1CCN(c2cc(O)ccc2[N+](=O)[O-])CC1 ?
HCV inh: -11.8%; LASV entry inh: inconclusive; Pf growth 96h: inconclusive; Pf growth 48h: inconclusive; HCMV inh: -72.1*; MARV entry inh: inconclusive

How did COc1ccc(OC)c(NC(=O)c2sc3ncnc(N4CCN(c5ccccn5)CC4)c3c2C)c1 do in these assays?
HCV inh: inconclusive; LASV entry inh: -3.3%; Pf growth 96h: inconclusive; Pf growth 48h: 8.28µM*; MARV entry inh: 10.0%[46.1 µM]

What do the screens show for `O=C(N/N=C/c1ccncc1)c1ccccn1`?
HCV inh: -3.8%; Pf growth 96h: inconclusive; Pf growth 48h: 63.7%

What do the screens show for `CCOC(=O)C1(Cc2ccccc2)CCN(Cc2cccc3nccnc23)CC1`?
HCV inh: -9.8%; LASV entry inh: 26.2%[46.1 µM]; Pf growth 96h: -14.9%; Pf growth 48h: -13.7%; HCMV inh: -19.3; MARV entry inh: inconclusive

What do the screens show for `CC(C)Oc1ccc(C(=O)NC2=NCCS2)cc1`?
HCV inh: 20.7%; LASV entry inh: inconclusive; Pf growth 96h: 183.1%; Pf growth 48h: 467.6%; HCMV inh: 60.7; MARV entry inh: 8.91µM*

How did Cc1ccc(Nc2cc(C)nc3ccccc23)c(C)c1 do in these assays?
HCV inh: 31.6µM*; LASV entry inh: -9.0%; HCMV inh: inconclusive; MARV entry inh: 10µM*

Results for N#Cc1cc(S(=O)(=O)c2ccc(F)cc2)c(N)[nH]c1=O ?
HCV inh: 10.6%; Pf growth 96h: inconclusive; Pf growth 48h: 22.1%[1.15 µM]; HCMV inh: -69.9*

What do the screens show for `C=CCCN1[C@@H](Cc2ccccc2)COc2ccccc2S1(=O)=O`?
LASV entry inh: inconclusive; HCMV inh: -18.8

Results for O=C(NCCn1cc(SCc2ccccc2Cl)c2ccccc21)c1cccs1 ?
LASV entry inh: inconclusive; HCMV inh: -5.5; MARV entry inh: 5.5%[46.1 µM]

What do the screens show for `COc1ccccc1C(=O)Nc1ccccc1OCc1cc(=O)n2cc(C)sc2n1`?
LASV entry inh: inconclusive; HCMV inh: 2.9; MARV entry inh: -20.8%[46.1 µM]

Results for c1ccc(-c2nc3ccccn3c2-c2ccccc2)cc1 ?
HCV inh: inconclusive; LASV entry inh: -21.1%; HCMV inh: 22.8; MARV entry inh: inconclusive

What do the screens show for `CN(CC(=O)Nc1ccc(F)cc1)C(=O)COC(=O)c1cc(S(=O)(=O)N(C)C)ccc1N1CCCC1`?
HCV inh: -26.4%[8.37 µM]; LASV entry inh: -2.6%; Pf growth 96h: 8.28µM*; Pf growth 48h: 11.7µM*; HCMV inh: 9.8; MARV entry inh: inconclusive

What do the screens show for `Nc1nc(=S)c2[nH]cnc2[nH]1`?
HCV inh: 1.26µM*; Pf growth 96h: inconclusive; Pf growth 48h: 8.28µM*; HCMV inh: -85.8*

What do the screens show for `CCOC(=O)N1CCN(C(=O)c2ccccc2NC(=O)COc2ccccc2)CC1`?
HCV inh: inconclusive; LASV entry inh: -18.3%; Pf growth 96h: 45.1%; Pf growth 48h: 33.2%; HCMV inh: -60.2*; MARV entry inh: -13.2%[46.1 µM]

What do the screens show for `Cn1c2ccccc2c2cc([N+](=O)[O-])ccc21`?
HCV inh: inconclusive; LASV entry inh: -1.5%; Pf growth 96h: 12.4%; Pf growth 48h: 19.8%; HCMV inh: -19.1; MARV entry inh: -5.7%

Results for N#Cc1ccc2nc(-c3ccc(CN4CCC(n5cc(-c6ccccc6)[nH]c5=O)CC4)cc3)c(-c3ccccc3)nc2c1 ?
HCMV inh: -99.0*

What do the screens show for `O=C(CCCN1C(=O)/C(=C\c2cccc(Br)c2)SC1=S)Nc1cccnc1`?
HCV inh: inconclusive; LASV entry inh: inconclusive; Pf growth 96h: 8.4%; Pf growth 48h: inconclusive; HCMV inh: -99.4*; MARV entry inh: 4.47µM*

How did Cc1cccc(NC(=O)CSc2ccc(-c3cccnc3)nn2)c1 do in these assays?
HCV inh: inconclusive; LASV entry inh: -0.6%; Pf growth 96h: 11.7µM*; Pf growth 48h: inconclusive; HCMV inh: inconclusive; MARV entry inh: -15.3%
